Source: PubChem BioAssay (NCI)
About 83,000 compounds went through this panel and 20% of them were active in at least one assay; those are over-represented in the sample as a whole.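 96-well plates, one dose, 48 hours. Percent growth reported; active if below 10.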 Values without a mark were called inactive. Activity calls are given as the source filed them.

Assays:
Assay in all cases: NCI-60 one-dose screen, 48 h (100 = growth as untreated, 0 = no growth, -100 = all killed)
[1] = test system: SR leukemia; details: 10 µM unless noted
[2] = test system: RPMI-8226 leukemia; details: 10 µM unless noted
[3] = test system: OVCAR-8 ovarian; details: 10 µM unless noted
[4] = test system: OVCAR-5 ovarian; details: 10 µM unless noted
[5] = test system: SK-OV-3 ovarian; details: 10 µM unless noted
[6] = test system: IGROV1 ovarian; details: 10 µM unless noted
[7] = test system: OVCAR-3 ovarian; details: 10 µM unless noted
[8] = test system: HS 578T breast; details: 10 µM
[9] = test system: NCI/ADR-RES ovarian; details: 10 µM unless noted
[10] = test system: T-47D breast; details: 10 µM unless noted
[11] = test system: BT-549 breast; details: 10 µM unless noted
[12] = test system: MDA-MB-435 melanoma; details: 10 µM unless noted
[13] = test system: SW-620 colon; details: 10 µM unless noted
[14] = test system: MCF7 breast; details: 10 µM unless noted
[15] = test system: HCT-116 colon; details: 10 µM unless noted
[16] = test system: HCC-2998 colon; details: 10 µM unless noted
[17] = test system: KM12 colon; details: 10 µM unless noted
[18] = test system: OVCAR-4 ovarian; details: 10 µM unless noted

Row | SMILES | growth [1] | growth [2] | growth [3] | growth [4] | growth [5] | growth [6] | growth [7] | growth [8] | growth [9] | growth [10] | growth [11] | growth [12] | growth [13] | growth [14] | growth [15] | growth [16] | growth [17] | growth [18] [%]
1 | CCOC(=O)c1ccc(NCCC(=O)O)cc1 | 103% | 115% | 104% | 110% | 113% | 112% | 138% | 104% | 113% | 101% | 110% | 116% | 110% | 92.4% | 111% | 103% | 110% | –
2 | COc1ccc2[nH]c(C(=O)OCc3ccc4c(Br)cc(Br)c(O)c4n3)cc2c1 | 2.81% (active) | -24.2% (active) | -27.7% (active) | -48.4% (active) | 62.6% | -90.9% (active) | -91.3% (active) | -15.4% (active) | -30.6% (active) | -51.9% (active) | -88.2% (active) | -72.4% (active) | -72.8% (active) | -36.8% (active) | -74.8% (active) | -77.7% (active) | -48.6% (active) | –
3 | CCOC(=O)c1ccccc1SC(C[N+](=O)[O-])c1ccccc1 (stereo not given) | 38.2% | -41.5% (active) | 85.8% | 100% | – | 72.1% | 104% | 104% | – | 60.6% | 88.4% | -58.1% (active) | 55.8% | 1.05% (active) | – | 8.62% (active) | 91.6% | 89.1
4 | C[C@@H](C[C@H](CC1CC1)c1ccccc1)c1ccc2ccccc2c1 | 106% | 98.8% | 106% | 107% | 117% | 101% | 113% | 108% | 105% | – | 106% | 102% | 93.6% | 108% | 98.6% | 101% | 103% | –
5 | Nc1ccc(C(OC(=O)c2cc3ccccc3c(Cc3c(O)c(C(=O)OC(c4ccc(N)cc4)(c4ccc(N)cc4)c4ccc(N)cc4)cc4ccccc34)c2O)(c2ccc(N)cc2)c2ccc(N)cc2)cc1 | 13.1% | 2.08% (active) | 13.5% | 38.8% | 15.7% | 47.4% | -14.3% (active) | -18.4% (active) | 57.1% | 17.2% | -4.24% (active) | 6.93% (active) | 15.9% | 9.51% (active) | 8.88% (active) | 9.42% (active) | 5.29% (active) | –
6 | Cc1c(C)c(C)c([N+](=O)[O-])c([N+](=O)[O-])c1C | 99.8% | 119% | 102% | 84.5% | 111% | 122% | 98.5% | 96.5% | 99.4% | – | 101% | 88.6% | 106% | 97% | 109% | 103% | 98.1% | –
7 | COc1c(B(O)O)cccc1-c1nc2ccc3[nH]ncc3c2c2c1CCCC2 | 13.9% | 7.44% (active) | 17% | 29.5% | 6.76% (active) | 13.8% | 19.3% | 14.6% | 50.7% | 39.2% | 7.15% (active) | 38.4% | 8.47% (active) | 2.24% (active) | 6% (active) | 53.3% | 1.71% (active) | –
8 | COc1ccccc1/C=N\NC(=S)Nc1ccc(F)cc1 | 28.6% | 79.8% | 78.7% | 94.1% | 89.2% | 72.1% | 69.7% | 70.3% | 38.4% | 72.5% | 73.3% | 1.12% (active) | 37.5% | 60.5% | 68.7% | 66.5% | 51.4% | –
9 | C/C(=N\NC(=S)N1CCCCC1)c1ccccn1 | -7.37% (active) | -19.4% (active) | 16% | 29.3% | 27.6% | 11.2% | -12.9% (active) | 16.8% | 15.2% | 17.9% | 29.4% | 14.6% | 21.9% | 12.8% | 13.3% | 34.8% | 13% | –
10 | COc1cc(NC(C)CCCN)c2ncccc2c1Sc1ccc(Cl)cc1 (stereo not given) | -35.2% (active) | -8.1% (active) | 33.3% | 77.8% | 94.7% | 38.9% | 58.6% | 58.9% | 91.6% | 58.7% | 90.9% | 55.7% | -69.1% (active) | 26% | 23.9% | 12.3% | 34.4% | –
11 | COc1ccc(-c2[nH]nc(N)c2-c2cc(OC)c(OC)c(OC)c2)cc1 | -23.7% (active) | -8.96% (active) | 7.81% (active) | 38.8% | 4.97% (active) | 1.08% (active) | -28.3% (active) | 25.6% | -9.45% (active) | 52.8% | 3.37% (active) | -69.2% (active) | 23% | 16.3% | 6.24% (active) | 1.36% (active) | 3.55% (active) | –
12 | CSC(=S)N/N=C(\C)c1ccccn1 | -3.68% (active) | 12% | 14.6% | 27.1% | 30.2% | 19.4% | 5.95% (active) | 38.1% | 12.8% | 21.8% | 28.8% | 35.8% | 29.5% | 7.66% (active) | 9.68% (active) | 28% | 19.9% | –
13 | COc1cc(-c2csc(NC(=O)Nc3cccc(C(F)(F)F)c3)n2)cc(OC)c1OC | 67.3% | 18.6% | 22.6% | 80.3% | – | 59.6% | 37.7% | 71.2% | – | 7.61% (active) | 43.8% | 57.1% | 74.3% | 35.5% | 46.9% | 81.1% | 34.5% | 29.9
14 | CCOC(C)(c1ccc(Cl)cc1)C1CCNCC1 (stereo not given) | 88.1% | 114% | 100% | 102% | 96.1% | 115% | 110% | 92.7% | 92.5% | 91.7% | 99.5% | 109% | 79% | 94.8% | 97.8% | 89.4% | 98.2% | –
15 | CC(=O)O[C@H]1[C@H](CC#CC#CC[C@@H]2C[C@]3(C)[C@H]4CC=C5[C@H]6[C@@H](C)[C@H](C)CC[C@]6(C(=O)NCCN(CCN)CCN)CC[C@@]5(C)[C@]4(C)CC[C@H]3C(C)(C)[C@H]2OC(C)=O)C[C@]2(C)[C@H]3CC=C4[C@H]5[C@@H](C)[C@H](C)CC[C@]5(C(=O)NCCN(CCN)CCN)CC[C@@]4(C)[C@]3(C)CC[C@H]2C1(C)C | 53.9% | 26.6% | 3.13% (active) | 54.6% | 89.2% | 62.3% | 89% | 70.6% | 49.2% | – | 99.9% | 64.7% | 64% | -0.0516% (active) | 75.5% | 72.3% | 86.1% | –
16 | CCCCCCCCCCCCCCCc1cc(O)ccc1[N+](=O)[O-] | 74.5% | 36.3% | 76.9% | 94% | 92% | 73.9% | 87.7% | 82.1% | 77.1% | 61.2% | 76.4% | 96.8% | 93.1% | 66% | 64.7% | 104% | 89.3% | –
17 | O=c1[nH]c2ccccc2n2cc3cccnc3c12 | 36% | 89.3% | 63.4% | 140% | 82.5% | 90.2% | 91.8% | 88.4% | 58.8% | 81% | 111% | 12.5% | 31.5% | 32.2% | 33% | 82.1% | 52.6% | –
18 | CCN(CC)Cc1cc(Nc2ccnc3cc(Cl)ccc23)cc(-c2ccc(Cl)cc2)c1O | -22.7% (active) | 6% (active) | 9.58% (active) | 54.2% | 48.1% | -6.07% (active) | -44.1% (active) | -33.5% (active) | 19.9% | 50.9% | 25.4% | 35.4% | 12.3% | 14.8% | 43.4% | 64.3% | 34.5% | –
